14 molecules from PubChem BioAssay (Tox21) can be followed below.

SMILES strings stand for the structures. Values without a mark were called inactive. Inconclusive results are not listed. Calls of active or inactive are those of the source. Unless noted, calls come from the whole dose curve; as a rule, active = well fitted curve in the direction sought with a large enough effect in the repeat runs; inconclusive = weak or mixed curves; inactive = no such curve, though single readings can be large; an effect the other way counts as inactive or inconclusive.

A short description of test [1]: qHTS assay to test for compound auto fluorescence at 535 nm (green) in HEK293 cells (AID 720680).
Test [2] in a line: qHTS assay to test for compound auto fluorescence at 460 nm (blue) in HEK293 cell free culture (AID 720681). An outline of the steps:
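Compounds were added to cell-free DMEM with 10% FBS and fluorescence read directly. The blue channel used 405 nm excitation and 460 nm emission, with triamterene as the reference fluorophore.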

Test [3] can be described thus: qHTS assay to test for compound auto fluorescence at 535 nm (green) in HEK293 cell free culture (AID 720682). The method, boiled down: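 Measurement is a direct plate read of green fluorescence (485 nm in, 535 nm out) after compound addition to serum-supplemented DMEM lacking cells, with fluorescein used to express intensities.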
A short description of test [4]: qHTS assay to test for compound auto fluorescence at 590 nm (red) in HEK293 cell free culture (AID 720683). The method, boiled down:
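Cell-free wells of DMEM with 10% FBS received compound, and intrinsic fluorescence was read at excitation/emission 540/590 nm. Values expressed as equivalence to Rose Bengal sodium.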

Test [5] can be described thus: qHTS assay to test for compound auto fluorescence at 590 nm (red) in HepG2 cell free culture (AID 720684). An outline of the steps: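 Compound was pinned into wells holding MEM with 10% FBS and no cells, and red fluorescence was read at Ex/Em 540/590 nm. Signal is expressed as auto fluorescence equivalency relative to Rose Bengal sodium.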
Test [6] can be described thus: qHTS assay to test for compound auto fluorescence at 460 nm (blue) in HepG2 cell free culture (AID 720685). The method, boiled down: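 Compound (23 nL) or DMSO pinned into cell-free MEM with 10% FBS; blue fluorescence read at 405/460 nm excitation/emission, expressed as auto-fluorescence equivalency to triamterene.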
Test [7] can be described thus: qHTS assay to test for compound auto fluorescence at 535 nm (green) in HepG2 cell free culture (AID 720686).
A short description of test [8]: qHTS assay to test for compound auto fluorescence at 460 nm (blue) in HepG2 cells (AID 720687). An outline of the steps: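 HepG2 cells in MEM with 10% FBS, attached overnight at 37 C, were exposed to compound or DMSO for 1 hr at 37 C, 5% CO2. Blue fluorescence was read at 405/460 nm, with triamterene as reference fluorophore.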
In test [9] the target is Glucocorticoid receptor (Homo sapiens) (UniProt P04150). As to the kind of experiment: qHTS assay to identify small molecule agonists of the glucocorticoid receptor (GR) signaling pathway (AID 720691; active = well fitted activation curve with a large enough effect in the signal ratio in the repeat runs, not every such curve was filed as active; the % refers to the signal ratio; note: potency is the fitted concentration of half-maximal effect). The method, boiled down:
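GR-bla HeLa cells carrying a GRE-driven beta-lactamase reporter, exposed to compounds for 18 h at 37 C. Reporter activation read as fluorescence after 2 h with LiveBLAzer B/G FRET substrate at room temperature.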

Test [10] has the same target. As to the kind of experiment: qHTS assay to identify small molecule antagonists of the glucocorticoid receptor (GR) signaling pathway (AID 720692; active = well fitted inhibition curve with a large enough effect in the signal ratio in the repeat runs, not every such curve was filed as active; the % refers to the signal ratio). The method, boiled down: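 GR-bla HeLa cells carrying a GRE-driven beta-lactamase reporter received compound after 4 h plating, then dexamethasone (5 nM final). After 18 h at 37C, the FRET substrate was loaded for 2 h at room temperature and fluorescence read.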

Test [11] is described as follows: qHTS assay to identify small molecule antagonists of the glucocorticoid receptor (GR) signaling pathway - cell viability counter screen (AID 720693). Note: nearly all actives have a fitted effect of over 55% in size.
The nature of test [12]: qHTS assay for identifying genotoxic compounds that show differential cytotoxicity against isogenic chicken DT40 cell lines with known DNA damage response pathways - wild type cell line (AID 743012). Note: nearly all actives have a fitted effect of over 60% in size. Note: potency is the fitted concentration of half-maximal effect. The method, boiled down: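 Wild-type DT40 cells (300/well) exposed to compounds for 40 hours at 37 C/5% CO2. Viability read by CellTiter-Glo luminescence after 30 min at room temperature.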

Test [13] is described as follows: qHTS assay for identifying genotoxic compounds that show differential cytotoxicity against isogenic chicken DT40 cell lines with known DNA damage response pathways - Rad54/Ku70 mutant cell line (AID 743015). Note: nearly all actives have a fitted effect of over 60% in size.
Test [14] in a line: qHTS assay to identify small molecule antagonists of the androgen receptor (AR) signaling pathway - cell viability counter screen (AID 743033; note: nearly all actives have a fitted effect of over 45% in size).
For test [15], the target named is Androgen receptor (Homo sapiens) (UniProt P10275). As to the kind of experiment: qHTS assay to identify small molecule antagonists of the androgen receptor (AR) signaling pathway (AID 743035; active = well fitted inhibition curve with a large enough effect in the signal ratio in the repeat runs, not every such curve was filed as active; the % refers to the signal ratio). An outline of the steps:
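HEK293 cells stably carrying UAS-beta-lactamase reporter, 2,000/well, given compounds plus R1881 agonist and incubated 16 h at 37C. LiveBLAzer B/G FRET substrate then added for 2 h at room temperature before fluorescence reading.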

For test [16] the target is unchanged. As to the kind of experiment: qHTS assay to identify small molecule agonists of the androgen receptor (AR) signaling pathway using the MDA cell line (AID 743040; note: nearly all actives have a fitted effect of over 20% in size; note: potency is the fitted concentration of half-maximal effect). The method, boiled down: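 MDA-kb2 breast carcinoma cells carrying MMTV-luciferase (responsive to AR and GR), plated 5 h then treated 16 h with compounds at 37C, 0% CO2. Read-out was ONE-Glo luminescence after 30 min at room temperature.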

A short description of test [17]: qHTS assay to identify small molecule antagonists of the androgen receptor (AR) signaling pathway using the MDA cell line - cell viability counter screen (AID 743041; note: nearly all actives have a fitted effect of over 45% in size; note: potency is the fitted concentration of half-maximal effect). The method, boiled down:
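MDA-kb2 AR-luc cells (MMTV-luciferase, AR/GR responsive) treated with compounds plus R1881 agonist for 16 h at 37C. CellTiter-Fluor added at 15.5 h; fluorescence read after 30 min in the same wells.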

Test [18] deals with Androgen receptor (Homo sapiens) (UniProt P10275). As to the kind of experiment: qHTS assay to identify small molecule antagonists of the androgen receptor (AR) signaling pathway using the MDA cell line (AID 743042; note: nearly all actives have a fitted effect of over 55% in size). The method, boiled down: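 MDA-kb2 breast carcinoma cells carrying MMTV-luciferase (AR/GR responsive) were co-treated with compounds and the agonist R1881 for 16 h at 37C. Inhibition read as ONE-Glo luminescence; CellTiter-Fluor fluorescence measured in parallel for cytotoxicity.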
Sequence of Androgen receptor (Homo sapiens) (P10275 whole entry, looked up): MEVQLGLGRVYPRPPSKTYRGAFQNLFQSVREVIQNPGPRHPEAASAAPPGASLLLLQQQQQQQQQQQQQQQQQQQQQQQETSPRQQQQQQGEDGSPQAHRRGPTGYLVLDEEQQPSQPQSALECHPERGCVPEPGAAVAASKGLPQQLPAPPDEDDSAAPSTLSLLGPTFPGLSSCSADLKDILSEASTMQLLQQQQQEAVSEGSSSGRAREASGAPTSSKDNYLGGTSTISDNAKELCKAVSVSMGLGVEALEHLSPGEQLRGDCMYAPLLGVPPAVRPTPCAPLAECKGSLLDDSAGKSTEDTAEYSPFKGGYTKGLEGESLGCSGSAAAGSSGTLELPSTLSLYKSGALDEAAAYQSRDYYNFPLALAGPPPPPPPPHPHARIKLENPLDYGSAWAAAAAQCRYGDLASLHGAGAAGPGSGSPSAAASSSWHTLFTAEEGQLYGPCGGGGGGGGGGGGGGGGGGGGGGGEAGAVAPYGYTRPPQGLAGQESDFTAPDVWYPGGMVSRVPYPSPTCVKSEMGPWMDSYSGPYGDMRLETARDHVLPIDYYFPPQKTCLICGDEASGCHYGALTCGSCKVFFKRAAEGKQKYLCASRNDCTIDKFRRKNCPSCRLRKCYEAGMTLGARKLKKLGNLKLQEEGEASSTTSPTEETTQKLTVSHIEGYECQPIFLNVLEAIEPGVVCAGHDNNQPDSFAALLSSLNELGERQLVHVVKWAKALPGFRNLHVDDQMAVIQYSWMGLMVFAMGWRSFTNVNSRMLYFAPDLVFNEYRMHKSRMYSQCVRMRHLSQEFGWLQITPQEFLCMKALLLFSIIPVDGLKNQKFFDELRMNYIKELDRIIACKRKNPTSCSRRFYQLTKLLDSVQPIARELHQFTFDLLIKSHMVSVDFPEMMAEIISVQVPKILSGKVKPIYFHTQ

The nature of test [19]: qHTS assay for identifying genotoxic compounds that show differential cytotoxicity against isogenic chicken DT40 cell lines with known DNA damage response pathways - Rev3 mutant cell line (AID 743014). Note: nearly all actives have a fitted effect of over 55% in size. Note: potency is the fitted concentration of half-maximal effect.
For test [20], the target named is Androgen receptor (Homo sapiens) (UniProt P10275). As to the kind of experiment: qHTS assay to identify small molecule agonists of the androgen receptor (AR) signaling pathway (AID 743036; active = well fitted activation curve with a large enough effect in the signal ratio in the repeat runs, with a control signal flat, not every such curve was filed as active; the % refers to the signal ratio). An outline of the steps: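 Beta-lactamase under UAS control, stably integrated in HEK293 GripTite cells, reports receptor activation. After 16 h compound treatment, cells received FRET substrate for 2 h at room temperature before fluorescence reading.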

Sequence of Glucocorticoid receptor (Homo sapiens) (P04150 whole entry, looked up): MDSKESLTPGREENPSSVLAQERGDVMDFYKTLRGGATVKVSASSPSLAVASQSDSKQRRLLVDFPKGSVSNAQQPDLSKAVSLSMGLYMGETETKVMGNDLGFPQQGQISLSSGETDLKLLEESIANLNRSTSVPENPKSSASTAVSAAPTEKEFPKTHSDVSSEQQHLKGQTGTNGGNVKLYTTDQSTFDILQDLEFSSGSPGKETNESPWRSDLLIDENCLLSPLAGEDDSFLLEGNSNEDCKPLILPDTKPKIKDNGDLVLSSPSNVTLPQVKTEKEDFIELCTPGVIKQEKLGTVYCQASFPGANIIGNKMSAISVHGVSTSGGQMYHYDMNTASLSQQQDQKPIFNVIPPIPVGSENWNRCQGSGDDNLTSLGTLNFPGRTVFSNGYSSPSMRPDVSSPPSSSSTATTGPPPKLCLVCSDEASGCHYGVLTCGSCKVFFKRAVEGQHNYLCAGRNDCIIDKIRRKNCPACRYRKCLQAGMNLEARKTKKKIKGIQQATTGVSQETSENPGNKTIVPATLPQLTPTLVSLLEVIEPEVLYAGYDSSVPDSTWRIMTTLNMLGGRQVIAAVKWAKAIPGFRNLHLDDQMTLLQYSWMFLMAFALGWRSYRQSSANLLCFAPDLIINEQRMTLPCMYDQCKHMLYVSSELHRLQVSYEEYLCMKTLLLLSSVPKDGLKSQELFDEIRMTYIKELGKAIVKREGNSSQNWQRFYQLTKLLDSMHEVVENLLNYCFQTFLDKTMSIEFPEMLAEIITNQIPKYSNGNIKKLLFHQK

Turning to `CC(=O)N1C[C@H](O)C[C@H]1C(=O)O`, the molecule was classed as inactive in test [1], in test [2], in [3], in test [4], in test [5] and in test [6]. The result in test [7], in [8], in test [11], in test [14] and in [18] was inactive. Further, the Potency entry in [9], in test [10], in test [12], in test [13], in test [15] and in test [17] was “inactive” in each case. Besides, the Potency in test [16] was 26.6 µM (active).
For the molecule `CC(C)CCCO`, the outcome in [1], in [2], in test [3], in [4], in test [5] and in [6] was inactive. For the same molecule, the molecule was called inactive in [7], in test [8], in [11] and in test [14]. The Potency result in test [9], in test [10], in test [12], in test [19], in test [13] and in test [17] was “inactive” each time.
Regarding `O=C(O)CC(C(=O)O)S(=O)(=O)O` (configuration not stated), the molecule was classed as inactive in test [1], in test [2], in test [3], in test [4], in test [5] and in test [6]. The call in test [7], in [8], in test [11] and in test [14] was inactive. Moreover, the Potency entry in test [9], in test [10] and in test [17] was “inactive” each time. The Potency was 68.6 µM (active) in test [12] and 61.1 µM (active) in [19].
Regarding `CC1=NS(=O)(=O)c2cc(Cl)ccc2N1`, the call in [1], in [2], in test [3], in test [4], in [5] and in [6] was inactive. The molecule was called inactive in [7], in test [8], in test [11] and in test [14]. Also, the Potency entry in [9], in test [10], in [12], in test [19], in [13] and in [17] was “inactive” each time.
On to `C1CCC2(CCCCO2)OC1`, for which the call in [1], in [2], in test [3], in [4], in [5] and in test [6] was inactive. The molecule was classed as inactive in [7], in test [8], in test [11] and in test [14]. Besides, the Potency entry in [9], in test [10], in [12], in test [19], in [13] and in test [17] was “inactive” each time.
Consider `CC(=O)NC(=O)c1ccccc1O`, for which the call in [1], in test [2], in test [3], in test [4], in [5] and in test [6] was inactive. Besides, the molecule was classed as inactive in test [7], in [8], in test [11] and in test [14]. Besides, the Potency result in test [9], in [10], in test [12], in test [19], in [13] and in test [17] was “inactive” each time.
Turning to `CCCC(C)C(=O)OCC` (configuration not stated), the molecule was classed as inactive in test [1], in test [2], in [3], in [4], in test [5] and in [6]. Besides, the outcome in [7], in [8], in test [11] and in test [14] was inactive. In addition, the Potency entry in test [9], in test [10], in [12], in test [19], in [13] and in test [17] was “inactive” throughout.
Consider `CCCCCC(C)N` (configuration not stated), for which the result in test [1], in test [2], in [3], in test [4], in [5] and in [6] was inactive. Also, the molecule was classed as inactive in [7], in test [8], in test [11], in test [14] and in [18]. For the same molecule, the Potency result in test [9], in test [10], in test [12], in [19], in test [13] and in test [15] was “inactive” each time. Besides, the Potency result in test [16] and in test [17] was “inactive” each time.
In the case of `COCCOC[C@H](CC1(C(=O)NC2CCC(C(=O)O)CC2)CCCC1)C(=O)Oc1ccc2c(c1)CCC2` (some centres not stated), the molecule was called inactive in test [1], in test [2], in test [3], in test [4], in [5] and in test [6]. For the same molecule, the molecule was called inactive in test [7], in [8], in [11], in test [14], in [20] and in test [18]. Further, the Potency entry in [9], in [10], in test [12], in test [19], in [13] and in [15] was “inactive” each time. Further, the Potency result in test [16] and in [17] was “inactive” each time.
Take `CC1=NN(c2cc(S(=O)(=O)O)ccc2Cl)C(=O)C1N=Nc1ccccc1` (configuration not stated): the call in test [1], in [2], in test [3], in test [4], in test [5] and in test [6] was inactive. The call in test [7], in test [8], in test [11] and in [14] was inactive. In addition, the Potency entry in [9], in test [10], in test [12], in test [19] and in test [13] was “inactive” in each case. Further, the Potency in test [17] was 61.1 µM (active).
As for `CCC(C)(CCCC(C)C)OC(C)=O` (configuration not stated), the molecule was called inactive in [1], in [2], in test [3], in [4], in [5] and in test [6]. In addition, the molecule was classed as inactive in test [7], in [8], in test [11] and in test [14]. Also, the Potency result in test [9], in [10], in test [12], in [19], in test [13] and in [17] was “inactive” each time.
In the case of `CN(C)C(=O)Oc1ccc[n+](C)c1`, the result in test [1], in test [2], in test [3], in [4], in test [5] and in test [6] was inactive. Besides, the call in [7], in test [8], in test [11] and in test [14] was inactive. Moreover, in test [9], the Potency was 26.8 µM (active). For the same molecule, the Potency entry in test [10], in test [12], in [19], in test [13] and in [17] was “inactive” in each case.
In the case of `CC(=O)c1cnccn1`, the outcome in test [1], in test [2], in [3], in test [4], in test [5] and in test [6] was inactive. Moreover, the result in test [7], in test [8], in test [11] and in test [14] was inactive. Further, the Potency result in test [9], in [10], in test [12], in test [19], in test [13] and in [17] was “inactive” in each case.
As to `CC1=C(C/C=C(\C)CCC[C@H](C)CCC[C@H](C)CCCC(C)C)C(=O)c2ccccc2C1=O`, the call in test [1], in test [2], in [3], in test [4], in test [5] and in test [6] was inactive. Also, the molecule was classed as inactive in test [7], in test [8], in [11] and in test [14]. Also, the Potency result in test [9], in test [10], in test [12], in [19], in [13] and in [17] was “inactive” throughout.
